Compound activity from PubChem BioAssay.
Most compounds without a hit are left out; they make up all but 3.1% or so of the library.
CD11b adhes inh = inhibitors of human CD11b/CD18 binding to fibrinogen. P05107+P11215. K562 CD11b/CD18 adhesion to fibrinogen, ATPlite luminescence; Mn2+ added to activate the integrin. inhibition, % at 10 µM. 0.54% of 93,000 active;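 active = primary inhibition of 50% or more at 10 µM, then 40% or more on retest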
ERb SRC1 inh = blocks coactivator binding to human estrogen receptor beta. TR-FRET ER-beta LBD / SRC1-Cy5 peptide binding; receptor agonist-loaded with 1 µM estradiol. inhibition, % at 25.6 µM. 1.3% of 86,000 active. AID 633;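 active = compounds whose percent inhibition of the receptor-coactivator binding signal exceeds about 50% in the single-dose screen, limit read from the data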
CD11b adhes enh = CD11b/CD18-fibrinogen binding enhancement; AID 1499; 0.07% of 93,000 active; activation, % at 10 µM; P05107+P11215; K562 CD11b/CD18 adhesion to fibrinogen, ATPlite luminescence;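 active = 10 µM primary screen giving 50% or more activity, confirmed by 40% or more on retest at that dose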
ERa SRC1 pot = enhances coactivator binding to human estrogen receptor alpha. TR-FRET ERalpha-LBD/SRC-Cy5 coactivator binding, 2 h; 100 = basal binding, no effect. P03372. AID 639. coactivator binding (% of control), % at 25.6 µM. 1.3% of 86,000 active; in the data active = activity above about 200%;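 also: binding measured in presence of low estradiol as agonist stimulus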
Target sequence (P03372 whole entry, looked up, the tested form may be a part): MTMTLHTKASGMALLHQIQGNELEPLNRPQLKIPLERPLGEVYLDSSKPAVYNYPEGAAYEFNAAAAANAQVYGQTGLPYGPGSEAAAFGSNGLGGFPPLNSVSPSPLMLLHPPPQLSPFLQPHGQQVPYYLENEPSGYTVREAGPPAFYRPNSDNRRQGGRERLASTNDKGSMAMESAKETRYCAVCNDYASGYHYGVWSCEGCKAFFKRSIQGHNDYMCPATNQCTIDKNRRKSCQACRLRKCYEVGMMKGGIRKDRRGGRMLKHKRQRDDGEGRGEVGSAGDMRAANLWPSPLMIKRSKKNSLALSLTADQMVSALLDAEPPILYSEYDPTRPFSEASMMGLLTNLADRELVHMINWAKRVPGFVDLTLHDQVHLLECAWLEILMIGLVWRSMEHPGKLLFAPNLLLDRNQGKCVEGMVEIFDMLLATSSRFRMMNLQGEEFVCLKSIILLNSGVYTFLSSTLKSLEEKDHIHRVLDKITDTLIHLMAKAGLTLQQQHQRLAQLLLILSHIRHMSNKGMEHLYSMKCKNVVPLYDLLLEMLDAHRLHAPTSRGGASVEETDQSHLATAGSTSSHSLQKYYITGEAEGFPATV
ERa coact inh = blocks coactivator binding to human estrogen receptor alpha; TR-FRET ER-alpha LBD / SRC-1 peptide, estradiol-bound; inhibition, % at 25.6 µM; 1.7% of 86,000 active; AID 629; in the data active = inhibition above about 50%
Large screens that a line does not name were inactive; [ ] = another dose, or the depositor's remark.

Cc1cccc(-c2nnc3n2N=C(c2ccc(Br)cc2)CS3)c1	ERa SRC1 pot 297, ERa coact inh 56[fluorescence artefact?]
CCCc1ccc(C(=O)NNC(=O)c2ccc(Cl)cc2)cc1	none (no result: ERb SRC1 inh, ERa SRC1 pot, ERa coact inh)
CC(C)(C)NC(=O)COC(=O)c1cc(S(=O)(=O)N2CCCCC2)ccc1N1CCOCC1	none (no result: ERb SRC1 inh, ERa SRC1 pot, ERa coact inh)
O=C(CSc1ccc(Cl)cc1)c1ccco1	ERb SRC1 inh 81, ERa coact inh 80[fluorescence artefact?]
COc1ccc(-c2nnc(Nc3nc4c(OC)cccc4s3)o2)cc1	ERb SRC1 inh 73[fluorescence artefact?], ERa coact inh 77[fluorescence artefact?]
O=C(/C=C/c1ccccc1)c1cc(Br)ccc(=O)c1O	CD11b adhes inh 88 (no result: ERb SRC1 inh, ERa SRC1 pot, ERa coact inh)
O=C(COc1ccc(Br)cc1Br)NC(=S)N1CCCc2ccccc21	CD11b adhes inh 60 (no result: ERb SRC1 inh, ERa SRC1 pot, ERa coact inh)
CCCCc1cc2c(c(NC(C)=O)n1)c(=O)oc1ccccc12	ERa SRC1 pot 269.9[fluorescence artefact?]
CC(C)CN1C(=O)c2ccc(C(=O)Nc3ccncc3)cc2C1=O	CD11b adhes inh 81.8
O=C(CCC(=O)Nc1nnc(C2CCCCC2)s1)NCc1cccs1	none
C#CCOC(=O)CCCNc1ccc([N+](=O)[O-])cc1[N+](=O)[O-]	none (no result: ERb SRC1 inh, ERa SRC1 pot, ERa coact inh)
CCOc1cccc(-c2nnc3sc(-c4cccs4)nn23)c1	none
COc1ccc(-c2nnc3ccc(SCC(=O)Nc4nc5ccccc5s4)nn23)cc1OC	none (no result: ERb SRC1 inh, ERa SRC1 pot, ERa coact inh)
CC(=O)Nc1nc2c(c3c1c(=O)oc1ccccc13)CC(C)CC2 (centres undefined)	ERa SRC1 pot 226.7[fluorescence artefact?] (no result: CD11b adhes inh, CD11b adhes enh)
O=C(CSc1ccccc1Cl)c1ccco1	none
Clc1cccc(-c2nn3c(-c4cccc(Cl)c4)nnc3s2)c1	ERa SRC1 pot 296
COc1ccc(NC(=O)c2ccco2)cc1NC(=O)c1ccc(Br)o1	none
COc1ccc2cc3c(N)c(C(=O)NCc4ccco4)sc3nc2c1	ERa coact inh 56[fluorescence artefact?]
COC(=O)C1=C(C)NC(C)=C(C(=O)OC)C1c1cc2cc(C)ccc2[nH]c1=O	none (no result: CD11b adhes inh, CD11b adhes enh)
O=C(COC(=O)c1ccccc1Sc1ccc(C(F)(F)F)cc1[N+](=O)[O-])NC(=O)NC1CCCC1	none (no result: ERb SRC1 inh, ERa SRC1 pot, ERa coact inh)
CCOc1ccc(-c2nn3c(-c4ccc(OC)cc4)nnc3s2)cc1	ERa SRC1 pot 677[fluorescence artefact?]
Cn1cc(-c2nnc(-c3ccccc3)o2)c2ccccc21	none (no result: CD11b adhes inh, CD11b adhes enh)
O=C(NCc1ccccc1)c1sc(=S)n2c1[nH]c(=O)c1ccccc12	CD11b adhes inh 102.9
CC(=O)Nc1nonc1-c1nc2ccccc2n1N(C(C)=O)C(C)=O	ERb SRC1 inh 76, ERa coact inh 86[fluorescence artefact?]
C=CCNc1oc(-c2cccs2)nc1C#N	none
N#Cc1cc(-c2ccccc2)c[nH]c1=O	none (no result: ERb SRC1 inh, ERa SRC1 pot, ERa coact inh)
CC1(C)C([N+](=O)[O-])C(c2ccc(Cl)cc2)NC(c2ccc(Cl)cc2)C1[N+](=O)[O-] (centres undefined)	none (no result: ERb SRC1 inh, ERa SRC1 pot, ERa coact inh)
COc1cc(/C=N/NC(=O)CCc2c(C)n[nH]c2C)cc(OC)c1OC	none
CC1(C)Cc2ccccc2-c2nnc(SCC(=O)Nc3nc4ccccc4s3)n21	ERa coact inh 56[fluorescence artefact?]
COc1ccc(NC(=O)CSc2nc3c(c(=O)n2-c2ccccc2OC)SCC3)cc1	none
O=C(CSc1nc2c(sc3ccccc32)c(=O)n1Cc1ccco1)NCC1CCCO1 (centres undefined)	ERa SRC1 pot 279[fluorescence artefact?]
CC(C)OC(=O)CSc1nnc(-c2ccc(C(C)(C)C)cc2)n1N	ERa coact inh 98[fluorescence artefact?]
O=C(CCC1N=C2c3ccccc3N=C(SCc3ccccc3Cl)N2C1=O)NCc1ccco1 (centres undefined)	none
CCOC(=O)c1cc(C)n(Cc2ccccc2)c1C	none
O=C(Nc1cccc(NC(=O)c2ccc(-c3ccc(Br)cc3)o2)c1)c1ccco1	ERa coact inh 71[fluorescence artefact?] (no result: CD11b adhes inh, CD11b adhes enh)
CCOP(=O)(OCC)C(NC(=O)Nc1ccc(Cl)cc1)C(=O)N(CC)CC (centres undefined)	none (no result: ERb SRC1 inh, ERa SRC1 pot, ERa coact inh)
CCCCC(=O)Nc1ccc(F)c(Cl)c1	none
CC1=NN(C(=O)c2ccc(Br)cc2)C(O)(C(F)(F)OC(F)(F)F)C1 (centres undefined)	CD11b adhes inh 93 (no result: ERb SRC1 inh, ERa SRC1 pot, ERa coact inh)
N#Cc1nc(-c2ccc(OCc3ccccc3)cc2)oc1NCCN1CCOCC1	ERa SRC1 pot 234.7[fluorescence artefact?]
CCc1ccccc1N1CSC2=C(C#N)C(c3cc(OC)c(OC)cc3OC)CC(=O)N2C1 (centres undefined)	ERa SRC1 pot 225[fluorescence artefact?]
N#C/C(=C(/O)CSc1nnc(Cc2cccs2)n1C1CCCCC1)c1nc2ccccc2[nH]1	ERa coact inh 77[fluorescence artefact?]
COc1cccc(-c2nnc3sc(-c4cccs4)nn23)c1	ERa SRC1 pot 251
COc1ccc(OC)c(NC(=O)C2CCCN2C(=O)C2CCC(C)CC2)c1 (centres undefined)	ERa coact inh 91[fluorescence artefact?]
COC(=O)c1ccc(S(=O)(=O)N2C3CCC2CC(NC(=O)NC2CCCCC2)C3)cc1 (centres undefined)	ERb SRC1 inh 57.6[fluorescence artefact?]
O=C1C(Cl)=C(N2CCCCC2)C(=O)C(Cl)=C1c1cnc(N2CCCCC2)s1	none (no result: CD11b adhes inh, CD11b adhes enh)
O=S(=O)(c1ccc(N2CCN(CCO)CC2)nc1)N1CCCCC1	none (no result: CD11b adhes inh, CD11b adhes enh)
CC1=NN(C(=O)c2csc(C)c2)C(O)(C(F)(F)F)C1 (centres undefined)	none (no result: ERb SRC1 inh, ERa SRC1 pot, ERa coact inh)
CCOc1cccc(C(=O)Nc2cc(-c3nn4c(C)nnc4s3)ccc2C)c1	none (no result: ERb SRC1 inh, ERa SRC1 pot, ERa coact inh)
COC(=O)/C=C1/S/C(=N/N=C/c2ccc(N(C)C)cc2)NC1=O	none (no result: ERb SRC1 inh, ERa SRC1 pot, ERa coact inh)
CC(C)OC(=O)CSc1nnc(-c2ccncc2)n1N	none
CCOc1cc(N2CCOCC2)c(OCC)cc1NC(C)C(=O)N1CCC(C)CC1 (centres undefined)	none (no result: ERb SRC1 inh, ERa SRC1 pot, ERa coact inh)
Cc1ccc(-c2nnc3sc(-c4ccc5c(c4)OCCO5)nn23)cc1	ERa SRC1 pot 303 (no result: CD11b adhes inh, CD11b adhes enh)
CC1(C)CC(=O)C=C(NC2CCCCCCC2)C1	ERa coact inh 95[fluorescence artefact?] (no result: CD11b adhes inh, CD11b adhes enh)
CS(=O)(=O)c1ccc2nc(NC(=O)CCC(=O)c3cccs3)sc2c1	ERa coact inh 68
CCN(CC)CCNC(=O)c1cc(Cl)c(N)cc1OC	ERb SRC1 inh 56.2 (no result: CD11b adhes inh, CD11b adhes enh)
Cc1ccc(NC(=O)c2cc(N3C(=O)C=CC3=O)ccc2Cl)cc1C	none (no result: ERb SRC1 inh, ERa SRC1 pot, ERa coact inh)
Cc1ccc(CNc2oc(-c3ccco3)nc2S(=O)(=O)c2ccccc2)cc1	none (no result: CD11b adhes inh, CD11b adhes enh)
CCOC(=O)Cc1nnc2c(Nc3ccccc3F)nc3nonc3n12	CD11b adhes inh 99
CCn1c(C)nc2cc(-c3nc4n(n3)Cc3ccccc3-4)ccc21	CD11b adhes inh 98
O=S(=O)(NCc1csc(-c2cccnc2)n1)c1cccs1	ERa coact inh 71.2
